According to PubChem BioAssay AID2410 (Southern Research Specialized Biocontainment Screening …, 2010):
Out of some 2,500 compounds screened, about 2,100 (84%) were called active.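 The calls were made as follows: active = toxic compounds, whose cell viability fell below 70% of untreated control cells; inactive = the rest.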 So high a share suggests a set chosen from earlier hits. A selection follows. A call without a number means that no potency is given here. Potency and affinity values are given separately.

Test: HEp-2 cell cytotoxicity, dose response, cytotoxicity control for RSV inhibitor project, HTS (AID 2410);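 also: cells exposed to compound for six days before readout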
Conditions: HEp-2 viability, luminescence, cytotoxicity counter-screen; series mostly up to 50 µM

SMILES	outcome
Cc1c(NC(=O)CN2C(=O)c3ccccc3C2=O)c(=O)n(-c2ccccc2)n1C	inactive
COc1ccc(S(=O)(=O)NCc2ccco2)cc1-c1nnc2c3ccccc3c(C)nn12	inactive
C/C(N)=C(/C#N)C(=O)COC(=O)CNS(=O)(=O)c1ccc2ccccc2c1	inactive
O=c1cc(-c2ccc(O)c(O)c2)oc2c(C3O[C@H](CO)[C@@H](O)[C@H](O)[C@H]3O)c(O)cc(O)c12 (some centres undefined)	inactive
COc1ccc(OC)c(-c2nc3c(C)n[nH]c(=O)c3[nH]2)c1	inactive
COc1ccc(C(C)=O)cc1COc1ncnc2ccccc12	inactive
COc1ccc2c(CC(=O)Nc3ccc(OC)c(NS(=O)(=O)c4ccc(F)cc4)c3)coc2c1	inactive
Cc1ccc(-c2n[nH]c(=S)n2/N=C/c2ccncc2)cc1	inactive
COCCNC(=O)c1cc2c(s1)-c1ccc(Cl)cc1SC2	inactive
Cc1cc2cc(C)c(NCCNC(=O)c3ccccc3F)nc2cc1C	inactive
Clc1ccc(Nc2ccc3ccccc3n2)cc1	inactive
O=C(NC1=NCCS1)c1ccc(-c2ccc(Cl)cc2)o1	inactive
CCOC(=O)N1CCN(C(=O)CSc2nnc(-c3ccc(C)c(C)c3)o2)CC1	inactive
O/N=C/c1ccccc1OCc1ccc(Cl)cc1	inactive
O=C(O)c1nn(CCOc2c(Cl)cccc2Cl)c(=O)c2ccccc12	inactive
O=C(Nc1ccc(Cl)cc1Cl)C1=Cc2ccccc2OC1	inactive
COc1ccc(C(=O)Nc2cccc3c2CCCC3)c(OC)c1	inactive
O=C(O)c1ccc(N/N=C/c2cc(Br)cs2)cc1	inactive
CCOc1cccc(C(=O)Nc2ccc(NC(=O)c3ccccc3)c(C)c2)c1	inactive
CCOc1ccc(NC(=O)c2csc3c2CCCC3)cc1	inactive
COc1ccc(CCNC(=O)c2ccc(N(C)S(=O)(=O)c3ccc(C)cc3)cc2)cc1	inactive
COc1ccc2[nH]cc(C(=O)CN3CCN(C4CCCCC4)CC3)c2c1	inactive
CC1(C)Cc2cccc(C(=O)Nc3ccc(F)cc3F)c2O1	inactive
O=C1c2ccccc2C(=O)N1CC1c2ccccc2CCN1C(=O)C1CCCCC1 (centres undefined)	inactive
O=c1c2ccccc2nc(/C=C/c2ccc(Br)cc2)n1CCCO	inactive

SMILES	outcome
CC(=O)N1CCN(C2=NC(=O)/C(=C/c3ccc(OS(=O)(=O)c4ccccc4)cc3)S2)CC1	inactive
CCn1nc(NC(=O)c2ccccc2)c2cc3cccc(C)c3nc21	inactive
N#Cc1c(-c2c(Cl)cccc2Cl)noc1/C=C/Nc1ccc(C(=O)O)cc1	inactive
Cc1csc2c(=O)sc(NC(=O)c3ccc(F)cc3)nc12	inactive
Cc1[nH]c2ccccc2c1/C=N/Nc1ccc([N+](=O)[O-])cc1	inactive
Cc1ccc(-c2nc(-c3cccnc3)no2)c(C)c1	inactive
COc1ccc2nc(/C=N/NC(=O)[C@H](C)NC(=O)OC(C)(C)C)ccc2c1	inactive
CC(=O)Nc1cccc(-c2csc(Nc3cccc(C)n3)n2)c1	inactive
CCOC(=O)c1cccc(NC(=O)Nc2cc(OC)ccc2OC)c1	inactive
N=C1SCC(=O)N1c1nc(-c2ccccc2)cs1	inactive
CS(=O)(=O)c1ccccc1C(=O)Nc1ccc(-c2nc3ccccc3o2)cc1	inactive
CSc1nnc(-c2ccc(Cl)cc2Cl)o1	inactive
CCOc1ccc2nc3c(cc2c1)CN(CCCO)C(=NCCOC)S3	inactive
O=[N+]([O-])c1ccc2c(c1)nnn2-c1ccccc1	inactive
CCN(CC)c1nc(Nc2ccc(Cl)cc2)nc(OCC#N)n1	inactive
Cn1c(=NC(=O)C2CC2)sc2cc(F)cc(F)c21	inactive
COC(=O)c1ccc2[nH]ccc2c1	inactive
CC1CCCN(C(=O)CCNS(=O)(=O)c2ccc(Br)cc2)C1 (centres undefined)	inactive
c1coc(-c2nn3c(Cn4nnc5ccccc54)nnc3s2)c1	inactive
c1ccc(-c2nn3c(Cn4nnc5ccccc54)nnc3s2)cc1	inactive
CCOC(=O)Cc1c(C)c2ccc(N(CC)CC)cc2oc1=O	inactive
Cc1c(Cc2ccccc2)c(=O)oc2cc(O)cc(O)c12	inactive
CNc1oc(/C=C/c2cccc(OC)c2)nc1C#N	inactive
N#Cc1c(N2CCOCC2)nsc1-c1ccc(C(F)(F)F)cc1	inactive
Cc1ccc(-c2nc3cc(N)ccc3o2)cc1Br	inactive

SMILES	outcome
COC(=O)c1sccc1NC(=O)c1ccccc1F	inactive
O=C(NCCN1CCN(C(=O)C(c2ccccc2)c2ccccc2)CC1)C(=O)Nc1ccccc1	inactive
COc1cc(N)c(Cl)cc1NC(=O)c1ccccc1	inactive
Cc1nn2c(N)c(C#N)cnc2c1-c1ccccc1	inactive
Cc1ccc(Nc2nc(N)c([N+](=O)[O-])c(N3CCOCC3)n2)cc1C	inactive
C[C@@H]1CN(C(=O)c2nc3ccc(Cl)cn3c2CN2CCc3sccc3C2)C[C@H](C)O1	inactive
CN(CC(=O)NCc1ccc(F)cc1)S(=O)(=O)c1cccc2nsnc12	inactive
CCN(c1ccccc1)S(=O)(=O)c1ccc(Cl)c(NC(=O)c2ccc(=O)[nH]n2)c1	inactive
CSc1ncc(Cl)c(C(=O)Nc2ccccc2Br)n1	inactive
C/C(N)=C(/C#N)C(=O)COC(=O)c1ccncc1	inactive
C=CCC1(C#N)C(=S)NC(C)=C(C(=O)OCC)C1c1ccccc1 (centres undefined)	inactive
CNC(=S)N/N=C(\C)c1ccc(-n2ccnc2)cc1	inactive
Cc1ccc(-n2c(-c3cccnc3)n[nH]c2=S)c(C)c1	inactive
COc1cc(-c2nc3c(c(C)nn3-c3ccccc3)c3cc(OC)c(OC)cc23)ccc1O	inactive
COc1ccc(/C=C/C(=O)NCc2nc3ccccc3[nH]2)cc1OC	inactive
CC(C(=O)NCCc1ccc(Cl)cc1)n1c(=O)c2cccn2c2cccnc21 (centres undefined)	inactive
O=[N+]([O-])c1ccc(N/N=C/c2cccnc2)cc1	inactive
COc1ccc(C2Nc3cc(OC)ccc3-n3cccc32)cc1 (centres undefined)	inactive
COc1ccc(-c2cc(C(=O)Nc3nc4c(C)cccc4s3)c3ccccc3n2)cc1OC	inactive
CCCNC(=O)N1CCN(c2nc(C(C)C)c3c(c2C#N)CC(C)(C)OC3)CC1	inactive
Cc1cccc2nc(COc3ccc(Cl)c4cccnc34)cn12	inactive
O=C1[C@H]2[C@@H](c3ccc(Cl)cc3)N3C(=O)N(c4cccc(Br)c4)C(=O)[C@@]3(Cc3ccc(Cl)cc3)[C@H]2C(=O)N1C1CCCCC1	inactive
O=C1[C@H]2[C@@H](c3ccc(F)cc3)N3C(=O)N(c4ccc(Br)cc4)C(=O)[C@@]3(Cc3ccc(Cl)cc3)[C@H]2C(=O)N1C1CCCCC1	inactive
CC(C)(C)N1C(=O)[C@H]2[C@@H](c3ccc(Br)cc3)N3C(=O)N(c4cccc(Cl)c4)C(=O)[C@@]3(Cc3ccccc3)[C@H]2C1=O	inactive
